# In the library only some 3.4% were active in any assay of this set; here they are far more common.
# HSP90 inh – HSP90 inhibitors, primary screen, cell lysate, luminescence; actives 0.91% (n = 290,000); Rabbit reticulocyte lysate, luciferase refolding luminescence, 3 h; inhibition, % at 5.6 µM; Heat shock protein HSP 90 (rabbit reticulocyte lysate; luciferase refolding);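 active = inhibition above the screen-wide mean plus 3 SD, computed separately per campaign, cut at about 16% in these data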;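 note: 0% = DMSO wells and 100% = 60 µM geldanamycin wells; inhibitors lower the luminescence because luciferase stays unfolded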
# FXN GAA850 act – FXN promoter activators, primary screen, cell-based, luciferase luminescence, HEK293 lucGAA850. HEK293 lucGAA850 FXN promoter luciferase reporter, 24 h; percent of 10 µM SAHA response. activation, % at 6 µM. actives 0.56% (n = 360,000). AID 540364, 2011;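 active = activation above the average of all compounds screened plus 3 SD, cutoff fixed separately per campaign, cut at about 7.5% in these data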;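 note: 0% = DMSO wells and 100% = 10 µM SAHA wells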
# PG9 binder – binders of HIV-1 gp120 antibody PG9, primary screen, biochemical, TR-FRET. inhibition, % at 6.7 µM. actives 0.43% (n = 360,000). HIV-1 gp120 / PG9 antibody interaction. TR-FRET gp120-PG9 antibody binding; in the data active = inhibition above about 8.5%
# AI-2 QS modul – Vibrio harveyi AI-2 quorum sensing modulators, primary screen, JMH597 strain, luminescence/OD600 ratio; activity change, % at 7.5 µM; actives 0.4% (n = 300,000); Vibrio harveyi JMH597 AI-2 luminescence/OD600 ratio, 9 h; hits give low values; strain lacks LuxN and CqsS sensors; 0 = neutral-control median; in the data active = activity change below about -75%, passing the limit was not always enough; inconclusive = no clear call, values can overlap the other calls;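 note: luminescence divided by OD600 gain over 9 h not by final OD600 alone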
# HSF1 inh – HSF1 inhibitors in luciferase reporter cells, primary screen, cell-based, NIH3T3, luminescence; activity change, negative = inhibition, % at 7.5 µM (by protocol); NIH3T3-HGL HSE-luciferase, MG132-induced, luminescence 8 h; hits give low values; AID 2098, 2009; actives 0.77% (n = 300,000);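 active = more than half of replicate wells show activity change below -50%, luminescence cut by over half; inconclusive = some wells, but at most half, below -50%; inactive = no replicate well below -50%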;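 note: luciferase reports HSF-1 transcriptional activity via heat shock element; 0% = median of DMSO wells and -100% = zero luminescence signal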
# SMARCA2 act – SMARCA2 (BRM) function activators, primary screen, cell-based, luminescence, high throughput; MG213 cells, MMTV-luciferase reporter, dexamethasone, overnight; activation, % at 9.1 µM; actives 1% (n = 370,000); AID 652017, 2013; in the data active = activation above about 7.8%;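 note: 0% = vehicle wells and 100% = reference activator wells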
# HSP90 inh confirm – HSP90 inhibitors, confirmation, cell lysate, luminescence. rabbit reticulocyte lysate, luciferase refolding luminescence, 3 h. actives 64% (n = 2,300). inhibition, % at 5.9 µM. shares compounds with HSP90 inh; in the data active = inhibition above about 18%;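 note: 0% = vehicle wells and 100% = reference inhibitor wells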
# FLuc counter – firefly luciferase inhibitors, HSP90 counter-screen, confirmation, artefact control for HSP90 inhibitor project, biochemical, luminescence, triplicate; inhibition, % at 5.9 µM; shares compounds with HSP90 inh; purified native firefly luciferase; actives 48% (n = 2,300); AID 1847, 2009;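 active = inhibition above the mean inhibition of all tested sample wells plus 3 SD, cut at about 10% in these data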;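 note: 0% = DMSO with luciferase and 100% = wells lacking luciferase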
# Numbers without * were called inactive; ? = inconclusive; / = no result given.
SMILES,HSP90 inh,FXN GAA850 act,PG9 binder,AI-2 QS modul,HSF1 inh,SMARCA2 act,HSP90 inh confirm,FLuc counter
S=c1[nH]nc(-c2cccc(Cl)c2)n1/N=C/c1ccc(-c2ccccc2Br)o1,-0.8,0.1,1.3,17.0,-2.7,0.1,/,/
C/C(=N\NC(=O)c1ccccc1O)c1cccs1,23.4*,-5.0,-0.4,11.8,5.2,2.0,40.3*,44.3*
O=C(O)c1ccc(-c2nc3ccccc3s2)o1,63.3*,1.3,0.7,11.7,7.8,7.7,79.7*,23.8*
CCC1CCCCN1CCCNC(=O)c1ccc2nc(N3CCCCC3)sc2c1 (stereo unspecified),-1.7,2.3,0.3,-3.3,-24.2,2.9,/,/
CC(Oc1ccc2c(c1)oc(=O)c1ccccc12)C(=O)NC(Cc1c[nH]c2ccc(O)cc12)C(=O)O (stereo unspecified),46.9*,0.7,-2.9,24.8,1.2,-2.3,-2.4,-4.8
CC(=O)c1c(C)[nH]c(C(=O)Nc2ccc(C)cn2)c1C,27.2*,-8.9,-1.4,15.2,-0.1,-1.4,78.9*,69.6*
C=CCN(CC#Cc1ccccn1)Cc1ccc(OC)cc1OC,/,/,/,/,/,2.6,/,/
C#CCOCCOCCOCCNc1nc(N2CCN(C(=O)[C@H]([C@@H](C)CC)n3cc([C@@H](N)Cc4ccc(O)cc4)nn3)CC2)nc(N2CCN(C(=O)[C@H](Cc3cc4ccccc4[nH]3)n3cc([C@@H](N)C(C)CC)nn3)CC2)n1 (stereo partly specified),18.8*,/,/,22.1,1.2,/,9.7,-9.7
CC(=O)c1ccc(N=Nc2c(C)[nH]n(-c3ccccc3)c2=O)cc1,35.4*,1.9,-2.8,10.4,-5.9,-0.9,59.5*,-10.1
O=C(Cc1ccccc1)Nc1nc2ccccc2s1,-1.3,3.4,0.1,-30.1,?,6.2,/,/
Cc1ccc2oc(/N=C(\N)NC(=O)C(C)(C)C)nc2c1,81.1*,-12.5,-0.3,21.9,-90.9*,-13.6,84.5*,82.9*
COc1cccc(-c2ccc(CC[C@H]3O[C@H]4CC[C@H](CO)O[C@H]4C[C@H]3NS(C)(=O)=O)cc2)c1,/,/,/,/,/,-1.6,/,/
CCC(=O)Nc1ccc2nc(C3CC3)n(Cc3ccc(C(C)(C)C)cc3)c(=O)c2c1,21.5*,3.1,-1.9,34.3,-59.0*,2.0,20.8*,17.0*
O=C(Nc1ncc([N+](=O)[O-])s1)c1ccc2c(c1)OCO2,76.0*,-7.5,0.1,43.7,-31.5,-3.1,87.2*,76.1*
Cc1ccccc1NC(=O)OC1CC2CC1[C@H]1CCCCN1[C@H]2Cc1ccccc1 (stereo partly specified),/,/,/,/,/,-2.7,/,/
CC(=O)N1N=C(c2cccc(NS(C)(=O)=O)c2)CC1c1ccc2c(c1)OCO2 (stereo unspecified),3.0,3.1,-0.3,/,2.7,1.6,/,/
COc1ccccc1C(=O)N1CCC(Oc2cccnc2)CC1,/,/,/,/,/,1.0,/,/
Cc1ccc(-n2nnnc2CCl)cc1,3.6,-3.3,2.6,-44.7,-4.2,2.3,/,/
Cc1[nH]n(-c2ccccc2)c(=O)c1N=Nc1cccc(C(=O)O)c1,23.1*,2.3,-1.6,77.9,-31.3,0.8,66.2*,78.5*
COc1ccc(CNS(=O)(=O)/C=C/c2ccc(OC)cc2CNC(=O)OC(C)(C)C)cc1,/,/,/,/,/,2.6,/,/
C[C@H]1COc2cc(N3CCCCC3)ccc2S(=O)(=O)N1,/,/,-1.0,/,/,-4.0,/,/
CCOc1ncccc1C(=O)Nc1cc(S(=O)(=O)N2CCCCC2)ccc1Cl,/,2.3,1.0,/,/,-3.6,/,/
COc1ccc(-n2cc(C(=O)c3ccccc3O)cn2)cc1,34.2*,-8.2,-0.3,13.9,-51.5*,-0.7,52.3*,39.9*

# Compound activity from PubChem.
